Tgondii IFNg: T. gondii growth inhibition with IFN-gamma, primary screen, cell-based; hit rate 3.8% among 69,000; Toxoplasma gondii growth in IFN-gamma-treated host cells; stronger effect = lower value; AID 1259416, 2018; activity change, negative = inhibition, % (test concentration not listed); in the data active = activity change below about -70%, passing the limit was not always enough;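 note: host cells are HeLa cells infected with Toxoplasma gondii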
Large screens that a line does not name were inactive; ! = not active in a repeat. This excerpt belongs to a sample that is enriched for hits.

Cc1nnsc1C(=O)N1CCN(C(=O)C2COc3ccccc3O2)CC1 (configuration not stated)	none
COc1ccccc1-c1nc(Cc2noc(-c3ccccn3)n2)c(C)o1	none
COc1cccc(C(=O)N2CCc3c([nH]c4ccccc34)C2c2ccc(SC)cc2)c1 (configuration not stated)	none
Cc1ccc(Nc2nc(C(=O)NCc3ccc(N(C)C)cc3)nc3ccccc23)cc1	none
Cc1ncc(-c2ccnc(Nc3ccc(S(C)(=O)=O)cc3)n2)n1C(C)C	Tgondii IFNg -77
O=S1(=O)c2ccccc2O[C@H]2CCN(Cc3ccc(Cl)cc3)CC[C@H]2N1CC1CC1	Tgondii IFNg -89
Cc1nc(OCC(=O)Nc2ccc(F)cc2)c2ccccc2n1	none
COc1ccc(S(=O)(=O)Nc2ccc3c(c2)C(=O)N([C@@H](C)CO)C[C@H](C)[C@@H](CN(C)S(=O)(=O)c2ccc(Cl)cc2)OCCCC[C@@H](C)O3)cc1	Tgondii IFNg -113
CCc1cnc(C)nc1-c1ccc(-c2ccn[nH]2)cc1	none
COc1ccc(NC(=O)c2c(O)c3cccnc3n(-c3ccc(F)cc3)c2=O)cc1F	none
CCN(CC)CCOC(=O)C(c1ccccc1)c1ccccc1	none
O=c1c(O)c(-c2ccc(O)c(O)c2)oc2cc(O)cc(O)c12	Tgondii IFNg -78!
Cc1ccc2[nH]c3c(=O)n(CCCN4CCN(C)CC4)cnc3c2c1	none
Cc1ccc(Nc2nc(C(=O)NCc3cccnc3)nc3ccccc23)cc1	Tgondii IFNg -82
CCN(CC)CCCNC(=O)c1cc2c(c3ccccc3n2CC2CC2)n1C	Tgondii IFNg -77
Cc1cc2ccccc2n1CCNC(=O)c1cc2n(n1)CCCN(C)C2	none
Cc1oc(-c2ccc(NC(=O)COc3ccccc3)cc2)nc1Cn1cccn1	none
O=C(Sc1ccc(Cl)cc1)c1ccc(-c2cccs2)s1	Tgondii IFNg -104
COc1cccc(NC(=O)Nc2ccc3c(c2)C(=O)N(C)C[C@H](OC)[C@H](C)CN[C@@H](C)CO3)c1	none
O=C(Nc1nc(-c2ccccc2)cs1)C1CCCN1C(=O)OCc1ccccc1 (configuration not stated)	none
Cc1cccc(-c2nnc(-c3nc(Nc4ccc(C)c(F)c4)c4ccccc4n3)o2)c1	none
CS(=O)(=O)N1C[C@H](O)COC[C@H]2O[C@@H](CC(=O)NCc3ccccc3)CC[C@@H]21	none
COc1ccc(CCC(=O)N2CCC(c3nc(C(=O)N(C)C)c(C)o3)CC2)cc1	none
CSc1nnc(-c2cnccc2C(F)(F)F)n1-c1ccc(Cl)cc1	none
CC1(C)CC(NC(=O)c2ccc(N3CCOCC3)cc2)c2ccccc2O1 (configuration not stated)	none
CCOc1c(CNC2CSCCSC2)cccc1OC	none
CCCCN(CC)c1nc(C(=O)OCC)nc2ccccc12	Tgondii IFNg -86.7
CCOc1cc(C(=O)N2CCC3(CC2)Nc2ccccc2-n2cccc23)cc(OCC)c1OCC	none
O=C(Nc1cccc(-c2cc3ccccc3oc2=O)c1)c1ccc(Br)o1	none
COCCN1CCOCC12CCN(Cc1ccn(C)n1)CC2	none
CC(=O)Nc1cc(OC(C)=O)c2nonc2c1OC(C)=O	Tgondii IFNg -75
Cc1ccc(NC(=O)c2nc(Nc3ccccc3)c3ccccc3n2)cc1	none
O=C(CCn1cccn1)N1CCOC(c2ccc(Cl)c(Cl)c2)C1 (configuration not stated)	none
CC(C)n1nc(-c2ccc3oc(N)nc3c2)c2c(N)ncnc21	Tgondii IFNg -83
CN(C)C1CCN(C(=O)c2ccn(-c3ccc4ccccn34)n2)CC1	none
C=CCOCC12CCCOC1CCN(C(=O)c1cccn1C)C2 (configuration not stated)	none
COc1ccc(-c2nc(Cn3nnc(-c4nc(-c5ccc(Cl)c(F)c5)no4)c3C)c(C)o2)cc1	none
O=C1CN(C(=O)c2cn[nH]n2)C(c2ccccc2)c2ccccc2N1 (configuration not stated)	none
Cc1oc(-c2cccc(Cl)c2)nc1Cn1ccn2nc(-c3ccc(F)cc3)cc2c1=O	none
COc1ccc(CNC(=O)c2cc(-c3cncc(C)c3)ncc2-c2nccs2)nc1OC	none
CSCC1CN(/N=C/c2ccc([N+](=O)[O-])o2)C(=O)O1 (configuration not stated)	none
COCCn1c2c(ccc1=O)CC(NC(=O)Cc1cccs1)CC2 (configuration not stated)	none
Cc1cccc(-n2cc(CN(C)CC3(CO)CC3)cn2)c1	none
COC(=O)CN1C(=O)N(CCc2ccccc2)C2(CCN(Cc3ccncc3)CC2)C1=O	none
Fc1ccc(-c2nnc(-c3nc(NCc4ccco4)c4ccccc4n3)o2)cc1	Tgondii IFNg -85.6
Cc1ccc(NC(=O)Cn2ncc3c(N4CCCCCC4)ncnc32)cc1F	Tgondii IFNg -101
c1cncc(C2CN(c3cc(N4CCCCC4)ncn3)C2)c1	none
CC(C)(C)C(=O)N1CCOCC2(C1)CN(c1ccccc1)C(=O)CO2 (configuration not stated)	none
O=C(Cc1nc2ccccc2[nH]1)NC1CCCN(Cc2cccnc2)C1 (configuration not stated)	none
Cc1nc(C2COCCN2S(=O)(=O)N(C)C)cs1 (configuration not stated)	none
CN(C)C1CCCN(C(=O)c2cc(-c3ccncc3)n[nH]2)CC1 (configuration not stated)	none
CCc1cc(NCC2(O)CCCCC2)nc(N2CCOCC2)n1	none
c1ccc(N2CCN(CCn3cccn3)c3ncccc3C2)nc1	none
O=C(Cn1ncc2c(N3CCOCC3)ncnc21)NC1CCCCCC1	none
COc1ccc(-c2nc(Nc3cc(C)cc(C)c3)c3ccccc3n2)cc1	none
COc1ccc(-c2[nH]ncc2CNC(=O)C2(c3cccc(C)c3)CCOCC2)cc1	none
O=C(CC1N=C2c3ccccc3N=C(SCc3ccccc3Cl)N2C1=O)NCc1ccccc1 (configuration not stated)	none
CC(C)C[C@H](NC(=O)CNC(=O)c1cc(Cl)ccc1Cl)B(O)O	Tgondii IFNg -79.3
CC1(C)CC(=O)c2cnc3nc(N)nn3c2C1	none
C[C@@H]1CN([C@@H](C)CO)C(=O)Cc2cc(NC(=O)C3CCCCC3)ccc2O[C@@H]1CN(C)Cc1ccc(Cl)c(Cl)c1	Tgondii IFNg -87
Cc1ccc2c(c1C)-n1cccc1C1(CCN(C(=O)c3cccc(F)c3)CC1)N2	none
CN(C)C(=O)CN1CCc2ccc(=O)n(Cc3cccnc3)c2CC1	none
Cc1ccc(NC(=O)c2ccc(CN3CCN(C)CC3)cc2)cc1Nc1nc(-c2cccnc2)cs1	none
Cc1ccc(S(=O)(=O)NCCc2csc(-c3ccc(Cl)cc3)n2)s1	none
CC(C)CN1C(=O)CCc2cc(NS(=O)(=O)c3ccccc3Cl)ccc21	none
CN(Cc1ccccc1N1CCOCC1)C(=O)c1cnc(-c2ccc(Cl)cc2)nc1	none
Cc1oc(-c2ccc(C(=O)NCc3ccc(OC(C)C)cc3)cc2)nc1CN1CCc2ccccc21	Tgondii IFNg -88
NCCC(=O)N1c2ccccc2Sc2ccccc21	none
COC(=O)c1ccccc1S(=O)(=O)Nc1ccc2c(c1)CCC(=O)N2	none
CC(C)c1nccc(CN(C)Cc2cc(-c3ccccc3)no2)n1	none
COCCN1C(=O)CCc2cc(NC(=O)Cc3ccc(OC)cc3Cl)ccc21	none
Cc1ccc2c(c1)CCCN2CCn1c(=O)[nH]c2ccc(C)cc2c1=O	Tgondii IFNg -82
COc1cc(O)c(C(=O)c2ccccc2)cc1O	none
Cn1cnnc1Sc1c([N+](=O)[O-])ncn1C	none
Fc1ccc2nc(C3CCCN3Cc3nnc(-c4ccccc4)o3)[nH]c2c1 (configuration not stated)	none
